Out of some 310,000 compounds screened, about 14,000 (4.5%) showed an effect of 50% or more. The effect is printed as a negative number. The full list was thinned out, with strong results kept by preference.
molecular target: human ether-à-go-go-related gene (hERG) potassium channel (human, UniProt Q12809); experiment: primary screen, population patch clamp on CHO cells stably expressing hERG; higher = less effect of the substance
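Note: peak tail current of the secondary pulse compared with the same well before compound.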

Sequence of human ether-à-go-go-related gene (hERG) potassium channel (Q12809 whole entry, looked up): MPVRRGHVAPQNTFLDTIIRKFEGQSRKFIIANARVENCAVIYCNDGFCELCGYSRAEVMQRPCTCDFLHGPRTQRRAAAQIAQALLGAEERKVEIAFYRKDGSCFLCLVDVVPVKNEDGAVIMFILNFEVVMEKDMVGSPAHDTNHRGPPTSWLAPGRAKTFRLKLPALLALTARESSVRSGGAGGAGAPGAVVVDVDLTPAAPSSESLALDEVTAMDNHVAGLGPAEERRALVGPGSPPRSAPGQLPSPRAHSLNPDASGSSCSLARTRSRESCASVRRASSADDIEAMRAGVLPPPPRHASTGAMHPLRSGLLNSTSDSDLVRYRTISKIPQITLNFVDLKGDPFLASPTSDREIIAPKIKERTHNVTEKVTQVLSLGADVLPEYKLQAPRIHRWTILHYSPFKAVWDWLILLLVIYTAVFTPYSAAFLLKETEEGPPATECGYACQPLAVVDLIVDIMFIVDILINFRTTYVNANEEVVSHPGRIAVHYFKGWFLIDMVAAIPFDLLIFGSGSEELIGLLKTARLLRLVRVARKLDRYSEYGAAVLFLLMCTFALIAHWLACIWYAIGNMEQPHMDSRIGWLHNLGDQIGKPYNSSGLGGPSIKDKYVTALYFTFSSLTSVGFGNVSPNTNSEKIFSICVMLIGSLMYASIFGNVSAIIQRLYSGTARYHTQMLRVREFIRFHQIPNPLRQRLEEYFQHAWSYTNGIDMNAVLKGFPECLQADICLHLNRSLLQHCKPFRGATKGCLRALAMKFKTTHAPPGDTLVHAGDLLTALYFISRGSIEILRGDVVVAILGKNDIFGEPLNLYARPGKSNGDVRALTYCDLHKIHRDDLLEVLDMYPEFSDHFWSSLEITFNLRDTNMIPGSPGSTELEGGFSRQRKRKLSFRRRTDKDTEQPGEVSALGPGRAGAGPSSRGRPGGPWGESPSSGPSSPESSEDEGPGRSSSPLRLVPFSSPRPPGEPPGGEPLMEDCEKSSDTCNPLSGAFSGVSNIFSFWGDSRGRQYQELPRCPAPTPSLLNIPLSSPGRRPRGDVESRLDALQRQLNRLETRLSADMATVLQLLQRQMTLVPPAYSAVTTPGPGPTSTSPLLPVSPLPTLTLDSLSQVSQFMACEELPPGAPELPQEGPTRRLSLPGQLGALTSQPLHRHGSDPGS

SMILES	hERG current change (%, negative = inhibition) at 10uM
Oc1ccc(C2=Nn3c(nnc3-c3ccco3)SC2)cc1O	0.591%
COc1ccc(NC(=O)CN2CCN(CC(=O)Nc3ccc4c(c3)OCO4)CC2)cc1	-78.1%
Cc1ccc(C)c(OC2=NS(=O)(=O)c3ccccc32)c1	23.2%
CCn1cc(CNC(=O)/C=C/c2ccc([N+](=O)[O-])cc2)cn1	-33.6%
CC(=O)N/C(=C\c1ccccc1)C(=O)OCC(=O)N(CC(C)C)c1c(N)n(Cc2ccccc2)c(=O)[nH]c1=O	6.75%
CCOC(=O)N1CCN(C(=O)c2ccccc2N(Cc2ccccc2)S(=O)(=O)c2ccc(OC)cc2)CC1	-26.3%
N#Cc1ccc(C(=O)NC2CCCc3ccccc32)cc1 (centres unmarked)	-52.8%
CNC(=S)Nc1cc(Cl)ccc1Oc1ccccc1	-6.86%
NC1=NC(=Nc2ccc(Cl)cc2)c2ccccc21	-3.81%
COc1ccc(CNC(=O)CN(Cc2ccc(Cl)cc2)C(=O)c2csnn2)cc1	-71.7%
Cc1cc(C)c2c(C)c(C(=O)Nc3c(C)n(C)n(-c4ccccc4)c3=O)oc2c1	-16.7%
CCOC(=O)C1=NN(c2cccc(Cl)c2)C2=NC(C)=C(C(=O)OC)C(c3cccs3)N12 (centres unmarked)	6.72%
CCCn1c(NCc2cccs2)nc2ccccc21	-29.3%
CCCOc1ccc(C(=O)NNC(=S)NC(=O)c2ccccc2)cc1	23.4%
CCNc1nc(CC)nc2c1oc1ccccc12.Cl	-11.5%
O=C(c1ccc(Cl)cc1)N1N=C(c2ccccn2)CC1(O)C(F)(F)F (centres unmarked)	-13.6%
CN(C)S(=O)(=O)c1cccc(-c2nn(-c3ccccc3)cc2/C=C2\SC(=S)NC2=O)c1	20.1%
CCOc1ccccc1NS(=O)(=O)c1ccc2c(c1)NC(=O)CCS2	-46%
O=C(Cc1c(F)cccc1Cl)Nc1cc(S(=O)(=O)N2CCCCC2)ccc1N1CCOCC1	-52.2%
CCc1ccc(CN2CCC(n3nccc3NC(=O)c3cccc(F)c3)CC2)cc1	-75.3%
COc1ccc(/C=C/C(=O)NC(C)(C)C)cc1S(=O)(=O)N1CCOCC1	-15.2%
Cc1ccc(C(=O)NCc2cccnc2)cc1S(=O)(=O)N1CCCCCC1	-65.7%
COc1cccc(/C=N/NC(=O)Cn2nc(C)c([N+](=O)[O-])c2C)c1O	-13.1%
CC(C)N1CC(C(=O)Nc2ccc(Br)c(Cl)c2)CC1=O (centres unmarked)	-2.34%
COCCN(Cc1cc2cc3c(cc2nc1Cl)OCO3)C(=O)Nc1ccc(F)cc1	-30%
CC(=O)Nc1ccc(-c2csc(NC(=O)C3CCN(S(=O)(=O)c4cccs4)CC3)n2)cc1	-2.9%

— article PMC4336329 (PLoS ONE, 2015)
